# In all, about 18,000 sequences were measured (“TetR repression strength (sort-seq, GFP reporter)”: median about 0.23, highest 2% from about 0.68 on). The sample holds the highest values, similar sequences and a random draw of the others, so the mix is not that of the screen.
# Biological target: TetR (class B, Tn10) (UniProt P04483)
# Assay: TetR repression strength (sort-seq, GFP reporter) (relative to tetO2 = 1); higher = stronger repression
# Conditions: E. coli
# In short: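 Repression strength was calculated by subtracting the read-weighted mean bin from the top bin index plus one and dividing by the unaltered operator's value. The plasmid library was low-copy in E. coli SIG10-MAX, with eight randomized operator positions between a constitutive promoter and sfGFP and constitutive TetR. Cultures grew 5 h at 37 °C in LB containing 50 µg/mL chloramphenicol before 10^6 cells were sorted by FACS into 13 fluorescence bins, each sequenced on Illumina. Three independent transformations were averaged for members having ≥30 reads in all replicates and a CV ≤0.5.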
# Chain of TetR (class B, Tn10) (P04483 whole entry): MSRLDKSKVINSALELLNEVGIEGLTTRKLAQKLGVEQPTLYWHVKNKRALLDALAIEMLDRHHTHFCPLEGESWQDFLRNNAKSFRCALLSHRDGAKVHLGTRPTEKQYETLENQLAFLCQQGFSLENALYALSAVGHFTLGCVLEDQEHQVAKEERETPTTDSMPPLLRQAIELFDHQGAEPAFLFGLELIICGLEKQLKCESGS
row,Sequence,TetR repression strength
1,TCCCGCGTAGTGGTGGAGA,0.256
2,TCCCCTCAAGTTAGCGAGA,0.742
3,TCCCGAGCAGTATCGGAGA,0.138
4,TCCCGTGGAGTAGCAGAGA,0.169
5,TCCCAAAAAGTGTGGGAGA,0.415
6,TCCCTAGTAGTAGTGGAGA,0.159
7,TCCCGCCGAGTCCCGGAGA,0.317
8,TCCCGTACAGTATAGGAGA,0.0753
9,TCCCCAAAAGTTTTGGAGA,0.276
10,TCCCCAGGAGTATCGGAGA,0
11,TCCCGCGTAGTAGGGGAGA,0.425
12,TCCCGGCTAGTACGGGAGA,0.244
13,TCCCTATGAGTACCAGAGA,0.857
14,TCCCGTTCAGTTGCTGAGA,0.512
15,TCCCCAGCAGTGATAGAGA,0.186
16,TCCCCTTAAGTGTATGAGA,0.348
17,TCCCGAGCAGTAACTGAGA,0.149
18,TCCCTATCAGTGAAAGAGA,0.784
19,TCCCGTGCAGTTGCAGAGA,0.376
20,TCCCCGCAAGTCTAGGAGA,0.739
21,TCCCTAAGAGTAAACGAGA,0.446
22,TCCCCCTCAGTTGATGAGA,0.262
23,TCCCGGTCAGTCTTTGAGA,0.165
24,TCCCTGATAGTTTTCGAGA,0.301
25,TCCCACGGAGTTACGGAGA,0.224
26,TCCCTGTGAGTGCCGGAGA,0.164

row,Sequence,TetR repression strength
1,TCCCTAGTAGTAAGCGAGA,0.136
2,TCCCTTTAAGTTCACGAGA,0.199
3,TCCCGGAAAGTCTGGGAGA,0.153
4,TCCCTATCAGTGAGCGAGA,0.73
5,TCCCATCTAGTGGGGGAGA,0.318
6,TCCCGGAGAGTCCTTGAGA,0.295
7,TCCCTTAAAGTACAGGAGA,0.125
8,TCCCGAGTAGTTATCGAGA,0.34
9,TCCCTCTCAGTAATAGAGA,0.686
10,TCCCGGGAAGTTACAGAGA,0.0346
11,TCCCTCTCAGTTGTTGAGA,0.357
12,TCCCAGCGAGTACGTGAGA,0.134
13,TCCCTATCAGTGTTAGAGA,0.974
14,TCCCTGTTAGTTTGTGAGA,0.4
15,TCCCCTAGAGTGGTAGAGA,0.634
16,TCCCGAGAAGTCGCGGAGA,0.0355
17,TCCCGCGAAGTTGCTGAGA,1.1
18,TCCCAAGGAGTAGGAGAGA,0.119
19,TCCCGGGAAGTAGGCGAGA,0.849
20,TCCCTTCGAGTGATTGAGA,0.73
21,TCCCGCTCAGTTGTAGAGA,0.421
22,TCCCTATCAGTGTCTGAGA,0.556
23,TCCCTATGAGTGGCCGAGA,0.402
24,TCCCGTCGAGTGTCAGAGA,0.263
25,TCCCCAGCAGTGAGGGAGA,0.0743
26,TCCCAGCAAGTATGGGAGA,0.71

row,Sequence,TetR repression strength
1,TCCCGTGCAGTGCTAGAGA,0.38
2,TCCCGTTCAGTTTGTGAGA,0.145
3,TCCCTTTCAGTTTCAGAGA,0.206
4,TCCCGCAGAGTGTCTGAGA,0.216
5,TCCCCTCAAGTTGGCGAGA,0.113
6,TCCCGAGCAGTGCCAGAGA,0.684
7,TCCCTTAGAGTGGTAGAGA,0.695
8,TCCCAACGAGTAATGGAGA,0.395
9,TCCCGGACAGTTGGAGAGA,0.299
10,TCCCGGATAGTAGCGGAGA,0.329
11,TCCCGTTCAGTTCCTGAGA,0.705
12,TCCCTTACAGTAGCGGAGA,0.0543
13,TCCCGCCAAGTGCGCGAGA,0.258
14,TCCCTCCCAGTGATAGAGA,0.561
15,TCCCGCATAGTTATTGAGA,0.197
16,TCCCTATCAGTCGCCGAGA,0.455
17,TCCCCTTTAGTTGTAGAGA,0.246
18,TCCCCGCAAGTACACGAGA,0.292
19,TCCCTAACAGTGAAAGAGA,0.575
20,TCCCGCTGAGTAATGGAGA,0.218
21,TCCCCCGTAGTGGGAGAGA,0.312
22,TCCCTGGAAGTGCAAGAGA,0.431
23,TCCCCGTGAGTCAGGGAGA,0.152
24,TCCCGCCGAGTTAAGGAGA,0.19
25,TCCCCGTCAGTGCGAGAGA,0.69
26,TCCCGCTCAGTGCCAGAGA,0.801

# From a collection of fitness landscapes (doi:10.1038/s41467-024-54723-y)
